Test [1] can be described thus: APR_HepG2_CellCycleArrest_24hr: Apredica 24-hour HepG2 Assay for Cell Cycle Arrest (AID 2282905).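 Note: cell cycle arrest scored as ratio of 2N to 4N nuclear DNA content.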 As to conditions: imaging, actives raise or lower the signal. The gist of the method: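 Readout: Hoechst 33342 nuclear DNA content by high-content fluorescent imaging, six images/well, 20x. Human HepG2 liver cells, 24 hr compound exposure, 0.39–200 uM, final DMSO 0.5% v/v. Gain or loss fitted relative to DMSO baseline.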

Test [2] is described as follows: APR_HepG2_NuclearSize_24hr: Apredica 24-hour HepG2 Assay for Nuclear Size (AID 2282907). To be noted: high-content imaging, actives raise or lower the signal. The gist of the method:
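Read-out: nuclear diameter from Hoechst 33342 (2 ug/mL) imaging of fixed HepG2 cells, 20x, six fields/well. Compounds ran at 0.39–200 uM for 24 hr, 0.5% DMSO final. Gain or loss was fitted bidirectionally relative to the DMSO baseline.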

The nature of test [3]: APR_HepG2_CellLoss_24hr: Apredica 24-hour HepG2 Assay for Cell Loss (AID 2282908).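 For AC50: fit in both directions so a hit may be cell loss or gain.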 To be noted: high-content imaging. The gist of the method:
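Read-out: Hoechst 33342-stained nuclei counted by automated fluorescence imaging after formaldehyde fixation and Triton permeabilization. Ten concentrations, 0.39 to 200 uM, duplicate wells, 0.5% DMSO final. Gain or loss of signal fitted relative to DMSO baseline.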

Test [4] can be described thus: APR_HepG2_MicrotubuleCSK_24hr: Apredica 24-hour HepG2 Assay for Microtubule CSK Stabilty (AID 2282909). As to conditions: HepG2 microtubule cytoskeleton imaging, actives raise or lower the signal. The gist of the method:
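Read-out: alpha-tubulin immunofluorescence intensity by automated high-content imaging of fixed HepG2 cells after 24 h compound treatment. Ten concentrations, 0.39 to 200 uM, in duplicate; DMSO 0.5% v/v. Taxol positive control; DMSO-normalized bidirectional curve fitting.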

The nature of test [5]: APR_HepG2_MitoticArrest_24hr: Apredica 24-hour HepG2 Assay for Mitotic Arrest (AID 2282910). As to conditions: high-content imaging, actives raise or lower the signal. The gist of the method: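 Treatment lasted 24 hr in the human HepG2 line at 0.39–200 uM, solvent held at 0.5% DMSO. Fixed cells were stained with Hoechst 33342 and anti-phospho-histone H3, imaged at 20x, and analysed by gain- or loss-of-signal fitting against DMSO.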

The nature of test [6]: APR_HepG2_MitoMembPot_24hr: Apredica 24-hour HepG2 Assay for Mitochondrial Membrane Potential (AID 2282911). To be noted: imaging, actives raise or lower the signal. The gist of the method: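 Cells are dosed for 24 hr across 0.39 to 200 uM with solvent held at 0.5% DMSO. They are then stained with 250 nM MitoTracker Red CMXRos for 30 min, fixed in 3.7% formaldehyde and imaged.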

The nature of test [7]: APR_HepG2_MitoMass_24hr: Apredica 24-hour HepG2 Assay for Mitochondrial Mass (AID 2282912). As to conditions: high-content imaging, actives raise or lower the signal. The gist of the method:
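HepG2, 24 hr dosing, 10 concentrations 0.39–200 uM in duplicate, DMSO 0.5% final. MitoTracker Red CMXRos 250 nM, 30 min pre-fix; 3.7% formaldehyde fix. Imaging-based fluorescence intensity; gain/loss fit vs DMSO baseline.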

Test [8] is described as follows: APR_HepG2_p53Act_24hr: Apredica 24-hour HepG2 Assay for p53 Activation (AID 2282913).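 Note: p53 protein immunofluorescence averaged per cell in HepG2 with Hoechst nuclei.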 To be noted: high-content imaging, actives raise or lower the signal. The gist of the method: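 Human HepG2 liver cells; 24 hr cpd treatment, 0.39–200 uM, 0.5% DMSO final. Fixed in 3.7% formaldehyde, permeabilized with 0.5% Triton X-100, stained with anti-p53/Cy5 plus Hoechst 33342. Six images per well at 20x; gain or loss vs DMSO.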

The nature of test [9]: APR_HepG2_CellCycleArrest_72hr: Apredica 72-hour HepG2 Assay for Cell Cycle Arrest (AID 2282914). To be noted: high-content imaging, actives raise or lower the signal. The gist of the method: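 Read-out is Hoechst-stained nuclear DNA content measured by automated fluorescence imaging (20x, six images per well), fitted in both directions relative to DMSO. Human HepG2 liver cells received 0.39–200 uM compound for 72 hr at 0.5% v/v DMSO.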

A short description of test [10]: APR_HepG2_CellLoss_72hr: Apredica 72-hour HepG2 Assay for Cell Loss (AID 2282915). As to conditions: high-content imaging. The gist of the method: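 HepG2 cells were exposed for 72 hr to compounds at 0.39–200 uM (ten concentrations, duplicate) in 0.5% v/v final DMSO. Nuclei were stained with Hoechst 33342 after 3.7% formaldehyde fixation, imaged at 20x, and counted; fits bidirectional versus DMSO.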

The nature of test [11]: APR_HepG2_P-H2AX_72hr: Apredica 72-hour HepG2 Assay for H2AX Phosphorylation (AID 2282916).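 Note: phospho-histone H2A.x immunostain intensity per cell marking DNA damage.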 As to conditions: imaging, actives raise or lower the signal. The gist of the method:
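Readout: phospho-H2A.x immunofluorescence (FITC secondary) plus Hoechst nuclear stain, high-content imaging at 20x, six fields/well. HepG2, 72 hr compound exposure, 0.39–200 uM, final DMSO 0.5% v/v. Gain or loss fitted relative to DMSO baseline.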

Test [12] in a line: APR_HepG2_MitoMembPot_72hr: Apredica 72-hour HepG2 Assay for Mitochondrial Membrane Potential (AID 2282917). As to conditions: imaging, actives raise or lower the signal. The gist of the method:
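HepG2 cells exposed 72 h to compounds at 0.39–200 uM (0.5% v/v DMSO, duplicates); MitoTracker Red CMXRos 250 nM loaded 30 min before 3.7% formaldehyde fixation, imaged by HCS fluorescence. Bidirectional fit versus DMSO.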

A short description of test [13]: APR_HepG2_MicrotubuleCSK_72hr: Apredica 72-hour HepG2 Assay for Microtubule CSK Stabilty (AID 2282919). As to conditions: HepG2 microtubule cytoskeleton, high-content imaging, actives raise or lower the signal. The gist of the method: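 Ten-point dosing (0.39–200 uM, 0.5% DMSO) of HepG2 for 72 hr, with taxol as the cytoskeletal positive control. The cells were formaldehyde-fixed and then stained with alpha-tubulin/Cy5 and Hoechst. Imaging at 20x used a −2 um Z offset for tubulin.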

Test [14] is described as follows: APR_HepG2_P-H2AX_24hr: Apredica 24-hour HepG2 Assay for H2AX Phosphorylation (AID 2282920). To be noted: high-content imaging, actives raise or lower the signal. The gist of the method:
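HepG2, 24 hr, cpd 0.39–200 uM (10 conc, duplicate), DMSO 0.5% v/v final. Fix 3.7% formaldehyde, Triton X-100 permeabilize, anti-phospho-H2A.x 1:200 + Hoechst 2 ug/mL. Imaged, bidirectional fit vs DMSO.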

Test [15] in a line: APR_HepG2_StressKinase_24hr: Apredica 24-hour HepG2 Assay for Stress Kinase (AID 2282922). To be noted: HepG2 stress kinase (phospho-c-Jun) imaging, actives raise or lower the signal. The gist of the method: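 After 24 hr compound treatment (up to 200 uM, final DMSO 0.5% v/v), HepG2 cells are fixed and multiplex-labeled; phospho-c-Jun intensity is captured by high-content fluorescence imaging and analyzed relative to DMSO.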

Test [16] is described as follows: APR_HepG2_p53Act_72hr: Apredica 72-hour HepG2 Assay for p53 Activation (AID 2282923).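 Note: average cellular p53 protein immunofluorescence intensity in HepG2 cells.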 As to conditions: high-content imaging, actives raise or lower the signal. The gist of the method: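 Readout: p53 immunofluorescence quantified by automated high-content imaging at 20x, six fields per well, nuclei located via Hoechst. Dosing ran 72 hr over ten concentrations from 0.39 to 200 uM; bidirectional curve fitting against DMSO baseline.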

A short description of test [17]: APR_HepG2_MitoMass_72hr: Apredica 72-hour HepG2 Assay for Mitochondrial Mass (AID 2282924).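 Note: MitoTracker Red CMXRos stain intensity per cell imaged as mitochondrial mass.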 To be noted: high-content imaging, actives raise or lower the signal. The gist of the method: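 Steps: treat HepG2 72 hr (0.39–200 uM, duplicate wells); load MitoTracker Red CMXRos, 250 nM, 30 min; fix with 3.7% formaldehyde, permeabilise with 0.5% Triton X-100; capture images, nuclei via Hoechst 33342; fit bidirectionally against DMSO.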

Test [18] can be described thus: APR_HepG2_NuclearSize_72hr: Apredica 72-hour HepG2 Assay for Nuclear Size (AID 2282925). As to conditions: high-content imaging, actives raise or lower the signal. The gist of the method: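 Compounds (0.39–200 uM, final DMSO 0.5%) were applied to HepG2 for 72 hr. Cells were then formaldehyde-fixed, permeabilized and labelled with Hoechst 33342. Nuclear diameter was quantified from six images per well.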

The nature of test [19]: APR_HepG2_StressKinase_72hr: Apredica 72-hour HepG2 Assay for Stress Kinase (AID 2282921). To be noted: HepG2 stress kinase (phospho-c-Jun) imaging, actives raise or lower the signal. The gist of the method:
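Phospho-c-Jun immunofluorescence measured by high-content imaging at 20x, six fields per well; bidirectional curve fitting against DMSO as baseline. Dosing: 0.39–200 uM, 72 h, 0.5% DMSO final.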

Activity calls are given as the source filed them. Rule for the calls: active = hit-call score of the fitted dose curve at least 0.9, where 1 is the maximum; inactive = score below 0.9.

Take `CN1C(=O)CC[C@H]1c1cccnc1`: the result in test [1], in test [2], in test [3], in test [4], in [5] and in test [6] was inactive. The result in [7], in [8], in test [9], in test [10], in [11] and in [12] was inactive. The compound was called inactive in [13], in [14], in test [15], in [16], in test [17] and in [18].
For the compound `CCCCCc1ccc(N)cc1`, the outcome in [1], in [2], in test [3], in test [4], in test [5] and in [6] was inactive. The call in test [7], in test [8], in test [9], in [10], in test [11] and in test [12] was inactive. The outcome in [13], in test [14], in [19], in test [15], in test [16] and in test [17] was inactive. In addition, the outcome in [18] was inactive.
As for `Cc1oc2c(NC(=O)c3c(Cl)cccc3Cl)cccc2c1C(C)(C)O`, the outcome in test [1], in test [2], in [3], in test [4], in [5] and in test [6] was inactive. Besides, the result in test [7], in test [8], in [9], in test [10], in test [11] and in [12] was inactive. The result in test [13], in [14], in test [19], in [15], in [16] and in test [17] was inactive. Also, in [18], the call was inactive.
For `CCCCCCCCOC(=O)c1cc(O)c(O)c(O)c1`, the AC50 (commonly the concentration giving half of the maximal activity seen) in [1] was 14.8 µM (active); in test [3], 90 µM (active); in test [4], 171 µM (active); in [5], 50.8 µM (active); in test [6] it was 13.5 µM (active); in [8], 43.3 µM (active). For the same compound, the AC50 was 8.95 µM (active) in [9]; 63.2 µM (active) in test [10]; 5.88 µM (active) in test [11]; 23.8 µM (active) in test [12]; 45.6 µM (active) in test [14]; 52.1 µM (active) in test [15]. Moreover, the AC50 in test [16] was 4.98 µM (active). The call in [2], in test [7], in test [13], in test [19], in test [17] and in test [18] was inactive.
Regarding `CN(C)c1ccc(C(=C2C=CC(=[N+](C)C)C=C2)c2ccc(N(C)C)cc2)cc1`, the AC50 in test [1] was 0.747 µM (active); in test [3], 6.05 µM (active); in test [4], 22 µM (active); in test [5] it was 4.66 µM (active); in [6], 27.3 µM (active); in test [8], 2.93 µM (active). The AC50 in test [9] was 0.407 µM (active); in test [10], 3.23 µM (active); in [11], 4.24 µM (active); in [12] it was 0.384 µM (active); in test [13], 12.4 µM (active); in test [14], 4.3 µM (active). Besides, the AC50 is 40 µM (active) in test [19], 6.59 µM (active) in test [15], 19.9 µM (active) in test [16] and 0.0403 µM (active) in [17]. Further, the outcome in test [2], in test [7] and in [18] was inactive.
For the compound `O=C1O[C@H]([C@@H](O)CO)C(O)=C1O`, the call in [1], in [2], in test [3], in test [4], in [5] and in [6] was inactive. Moreover, the call in test [7], in test [8], in [9], in test [12], in test [13] and in test [14] was inactive. Further, the result in test [15] and in test [17] was inactive. Besides, the AC50 in test [10] is 16.1 µM (active); in [11] it was 11.2 µM (active); in test [16], 10.5 µM (active); in [18], 11.1 µM (active).
For the compound `NC(=O)c1nc(-c2cccc(-c3cc(F)ccc3OCC(F)(F)C(F)(F)F)c2)n[nH]1`, the compound was called inactive in test [1], in test [2], in [4], in [6], in test [8] and in test [12]. Moreover, the compound was classed as inactive in test [13], in [14], in test [15], in test [16] and in test [17]. In addition, the AC50 in test [3] is 127 µM (active); in [5], 101 µM (active); in test [7], 160 µM (active); in test [9], 104 µM (active); in test [10], 91.9 µM (active); in test [11] it was 111 µM (active). In addition, the AC50 in test [19] is 93.4 µM (active); in [18], 100 µM (active).

The record behind these values is PubChem BioAssay (EPA / NIEHS).
